Laboratory results taken from PubChem BioAssay (NCI).
The panel holds about 83,000 compounds, 20% with a hit somewhere; the sample as a whole holds those more often.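 Cell lines were cultured in 96-well plates, exposed to a single compound concentration, and assessed for percent growth 48 hours later.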 A number with no mark means an inactive call. Activity calls are given as the source filed them. How the source made its calls: active means growth percent below 10; inactive means the rest.

tested on: MDA-MB-231 breast; assay: NCI-60 one-dose screen, 48 h (100 = growth as untreated, 0 = no growth, -100 = all killed); settings: 10 µM unless noted

Structure (SMILES)	growth
O=C1c2cccc3cccc(c23)C(=O)N1N1C(=O)c2cccc3c(N4CCOCC4)ccc(c23)C1=O	76.3%
CCO/C=N/C1=C(C#N)C(c2ccc(OC)cc2)c2sc3c(F)cccc3c2O1 (stereo not given)	34.6%
Cc1ccc(CNc2ccc(Cl)cc2NCc2ccc(C)c(O)c2)cc1O	-52.2% (active)
O=C(c1ccc(-c2nc(CSc3nc4ccccc4s3)no2)cc1)N1CCSCC1	64.6%
C/C(=C(/c1ccc(Cl)cc1)c1ccc(OCCN2CCCC2)cc1)c1ccc(Cl)cc1	94%
CC[C@]12C=CCN3CC[C@@]4(c5cc(NC(=O)CCC(=O)OCc6cn(Cc7ccc(F)cc7)nn6)c(OC)cc5N(C)[C@H]4[C@@](O)(C(=O)OC)[C@@H]1OC(C)=O)[C@@H]32	98.9%
C=C(C)[C@@H]1CC[C@]2(C(=O)O)CC[C@]3(C)[C@H](CC[C@@H]4[C@@]5(C)C[C@@H](Cc6cn(CCO[C@@H]7O[C@H](COC(C)=O)[C@H](OC(C)=O)[C@H](OC(C)=O)[C@H]7OC(C)=O)nn6)[C@H](O)C(C)(C)[C@@H]5CC[C@]43C)[C@@H]12	48.1%
C=CCn1c(SCC(=O)Nc2ccc(C(=O)/C=C/c3ccc(Cl)cc3)cc2)nnc1-c1cc(-c2ccc(S(N)(=O)=O)cc2)nc2ccccc12	90%
CCOC(=O)C1=NN(c2ccccc2)C(=O)/C1=C\N1C(=O)CC(=O)NC1=S	91.8%
CC12CCC3c4ccccc4CCC3(CO1)C2 (stereo not given)	124%
O=C1CC(N2C(=O)/C(=C/C(Cl)=C\c3ccc([N+](=O)[O-])cc3)SC2=S)C(=O)N1c1ccc(Cl)cc1 (stereo not given)	-3.07% (active)
CC1(C)c2[nH]c3ccccc3c2C[C@]2(C)[C@H]3CC=C4[C@@H]5C[C@@](C)(C(N)=O)CC[C@]5(C)CC[C@@]4(C)[C@]3(C)CC[C@@H]12	65.8%
CCCCCOc1ccc(C(=O)/C(Br)=C/C(=O)O)cc1	109%
CC(C)N1CCN(Cc2ccc3c(NNC(=O)c4ccccc4)nc4cc(F)ccc4n23)CC1	43.1%
N#Cc1cccc(NC(=O)c2oc3ccccc3c2-c2cnn(-c3ccccc3)c2)c1	82.7% [50 µM]
Cc1cccc(N2CCN(CC(O)COc3ccc(Cl)cc3)CC2)c1 (stereo not given)	94.5%
CCOC(=O)c1c(C)nc2c(c1N)CC(=O)N2Cc1cc(F)cc(Cl)c1	87.5%
C[C@@H]1CCC[C@H]1CC(N)C(=O)O (stereo not given in full)	121%
O=CC1(C2(C=O)c3ccccc3-c3ccccc32)c2ccccc2-c2ccccc21	-12.5% (active)
O=C1Nc2ccc(I)cc2C1=O	93.5%

Structure (SMILES)	growth
CN1CCN(c2ccc(NC(=O)c3nc4ccc5[nH]ncc5c4c4c3CCCC4)cc2C(F)(F)F)CC1	45.8%
CN(C)C1CCN(Cc2ccc(NC(=O)c3cncc(C#Cc4cnc(N)c5ncccc45)c3)cc2C(F)(F)F)CC1	2.48% (active)
COc1ccc(C/C(C)=C(/c2ccc(OCCN3CCCCC3)cc2)c2ccc(OC(=O)NCc3ccccc3)cc2)cc1	-86.9% (active)
COc1ccccc1NC(=O)Cn1cc(CN2CCN(c3ccnc4cc(Cl)ccc34)CC2)nn1	82.3%
N=C(N)c1ccc(-c2ccc(-c3ccc(F)cc3)o2)o1	8.5% (active)
CN1C(=O)/C(=C/c2ccc(C(=O)Nc3ncc(Cc4ccc(Cl)cc4)s3)cc2)SC1=S	58%
CCCCCC(=O)OCC(=O)O[C@@H]1C[C@]2(C(C)C)O[C@@]1(C)[C@@H]1CC[C@@H](C)[C@H]1[C@@H]2OC(=O)/C=C/c1ccccc1	83.6%
CC(=O)N(N=Nc1ccccc1)c1cccc2ccccc12	78.2%
COc1ccc(/C=C2\C(=O)N=C3N2NC(c2cc(Br)ccc2O)C=C(C)N3c2ccccc2)cc1 (stereo not given)	92.8%
CC(C)(C)[Si](C)(C)O[C@H]1C(=O)C=CN2CC=C[C@@H]12	105% [100 µM]
C=C1C(=O)O[C@H]2[C@H]1CC/C(COC(=O)CSCCSCC(=O)OC/C1=C/CC[C@@]3(C)O[C@H]3[C@H]3OC(=O)C(=C)[C@@H]3CC1)=C\CC[C@@]1(C)O[C@@H]21	-37.2% (active)
Brc1ccc2[nH]cc(-c3nonc3-c3c[nH]c4ccccc34)c2c1	11.6%
COc1cccc(NC(=O)Cn2cc(CN3CCN(c4ccnc5cc(Cl)ccc45)CC3)nn2)c1	73.9%
CCOc1ccc(NC(=O)CSc2oc(-c3ccccc3)nc2S(=O)(=O)c2ccc(F)cc2)cc1	64.2%
O=C1Nc2ccc(Br)cc2/C1=N/c1n[nH]c(=S)s1	105%
COc1ccc(C(=O)C2C(c3ccc(OC)cc3)CN(C)C23C(=O)Nc2ccccc23)cc1 (stereo not given)	93.9%
Cc1noc(C)c1C(=O)OCc1coc2ccccc2c1=O	61.2%
C[C@]12CC[C@@H]3c4ccc(O)c([N+](=O)[O-])c4CC[C@H]3[C@@H]1CCC2=O	91.4%
COc1cccc([C@H]2c3[nH]c4ccccc4c3C[C@H]3C(=O)N(CCCCCCC(=O)NO)CC(=O)N23)c1	68.7%
CO/N=C(/C)c1ccc(NC(=O)CSc2nnc(-c3ccncc3)n2-c2ccccc2)cc1	42.7%
